Results from PubChem BioAssay (Tox21).
Inconclusive results are not listed. Values without a mark were called inactive. Calls of active or inactive are those of the source. The call rests on the fitted dose curve; in most records, active means well fitted activation curve with a large enough effect in the repeat runs; inconclusive means weak or mixed curves; inactive means flat fitted curve, though single readings scatter.
On the % scale 0 is the no-effect control and ±100 the full control effect; potency means the concentration at half of the fitted maximal effect.

Assay: A CellTox Green Cytotoxicity Assay to monitor cytotoxicity in HEK293 cells - 16 hour (AID 1224888); further: nearly all actives have a fitted effect of over 35% in size
Details: CellTox Green fluorescence; series mostly up to 76.8 µM; activity change: at the top concentration
Description: National Center for Advancing Translational Sciences [NCATS]
NIH Chemical Genomics Center [NCGC]
U.S. Environmental Protection Agency [EPA]
National Institutes of Environmental Health Sciences [NIEHS]
National Toxicology Program [NTP]
Cell-based models are critical for drug discovery. Determining the natural cytotoxic effects resulting from test compounds is an essential research activity. A CellTox Green Cytotoxicity Assay to monitor cytotoxicity in real time of continues cell culture during 40 hours of the compound treatment was used to screen Tox21 10K library compounds in Hek293 cells. CellTox Green Cytotoxicity Assay is a nonlytic, homogeneous, biofluorescent method to measure cytotoxicity in cell culture after experimental manipulation. The assay system uses a proprietary asymmetric cyanine dye that is excluded from viable cells but preferentially stains the dead cell's DNA. […] Viable cells produce no appreciable increases in fluorescence. Therefore, the fluorescence signal produced by the binding interaction with dead cell DNA is proportional to cytotoxicity.
The mixture of Hek293 cell suspension and reagents were dispensed at 600cells/6 ul/well in 1536-well tissue culture treated black solid bottom plates using a Multidrop dispenser. After the assay plates were incubated at a 37 C/5% CO2 incubator for 5 hours, 23 nL of compounds dissolved in DMSO, positive and negative controls was transferred to the assay plate by a pintool work station. The plates were incubated at 37 C for 40 hours. The fluorescence intensity were measured at 0h, 8h, 16h, 24h, 32h and 40h time points using ViewLux plate reader during compound treatment.
For O=C(O)c1cc(O)c2c(c1)C(=O)c1cccc(O)c1C2=O, the “activity change” value was -18.1%. In the case of N=C1C=CC(=C(c2ccc(N)cc2)c2ccc(N)cc2)C=C1, the “activity change” value is reported as -28%. In the case of Cc1[nH]nc2c1N=C(c1ccccc1Cl)c1cc([N+](=O)[O-])ccc1N2, the “activity change” value is reported as -3.84%. For CN(C)c1ccc(C2(c3ccc(N(C)C)cc3)OC(=O)c3cc(N(C)C)ccc32)cc1, the “activity change” value was 15.3%. With Cc1ccc(-n2nc(C(C)(C)C)cc2NC(=O)Nc2ccc(OCCN3CCOCC3)c3ccccc23)cc1 the “activity change” value was -2.43% [at 35.3 µM, active compounds read high]. In the case of Cc1ccc2oc(CN(Cc3ccccc3)C(=O)Nc3c(F)cc(F)cc3F)c(-c3ccc(Cl)cc3)c2c1, the “activity change” value is reported as -0.378%. For C=CC(=O)OCC(CO)(COC(=O)C=C)COC(=O)C=C, the Potency was “inactive”. In the case of Nc1nc2ccccc2n1Cc1ccc(F)cc1, the “activity change” value is reported as 10.2% [at 35.3 µM, active compounds read high]. With Clc1ccc(C(Cn2ccnc2)OCc2ccc(Sc3ccccc3)cc2)c(Cl)c1 (stereo not given) the “activity change” value was -6.94% [at 35.3 µM, active compounds read high]. With c1cc(C(c2ccc(OCC3CO3)cc2)c2ccc(OCC3CO3)cc2)ccc1OCC1CO1 (stereo not given) the “activity change” value was 1.25%. With CCCC/C=C/CCCCO the “activity change” value was 15.1%. With Cc1cc(O)c2ccccc2c1O the Potency was 9.52 µM (active). In the case of O=C(Nc1ccc(Oc2ccc(Cl)cc2)c(Cl)c1)c1cc(I)cc(I)c1O, the “activity change” value is reported as -0.589% [at 35.3 µM, active compounds read high]. With C[C@@H]1C[C@H]2[C@@H]3CCC4=CC(=O)C=C[C@]4(C)[C@@]3(Cl)[C@@H](O)C[C@]2(C)[C@@]1(OC(=O)c1ccco1)C(=O)CCl the “activity change” value was -14.9% [at 35.3 µM, active compounds read high]. With O=C1CCCc2c1cc1ccc3cccc4ccc2c1c34 the “activity change” value was 16.9%. With NC(=O)NS(=O)(=O)c1ccc(N)cc1 the “activity change” value was -7.14% [at 35.3 µM, active compounds read high]. In the case of CCCCCCCC/C=C\CCCCCCCCOCCO, the “activity change” value is reported as 3.08%. For CCN(C(=O)N(CC)c1ccccc1)c1ccccc1, the “activity change” value was 13.6%. For O=c1[nH]sc2cc(Cl)ccc12, the “activity change” value was 3.79% [at 35.3 µM, active compounds read high]. With CCCCCCCC(=O)[O-].CCCCCCCC(=O)[O-].[Zn+2] the “activity change” value was 9.06% [at 35.3 µM, active compounds read high]. For CN(C)[C@@H]1C(=O)C(C(N)=O)=C(O)[C@@]2(O)C(=O)C3=C(O)c4c(O)cccc4C[C@H]3C[C@@H]12, the “activity change” value was -6.2% [at 35.3 µM, active compounds read high]. In the case of CCOc1ccc2nc3cc(N)ccc3c(N)c2c1, the “activity change” value is reported as -5.26% [at 35.3 µM, active compounds read high]. For C/C(=C(/OCCOc1ccc(Cl)cc1)c1ccc(Cl)cc1Cl)n1ccnc1, the “activity change” value was -10.3% [at 35.3 µM, active compounds read high]. For CCCCCCCCNC(C)C(O)c1ccc(SC(C)C)cc1 (stereo not given), the Potency was 19 µM (active). In the case of CCCCCCOC(=O)c1ccc(O)cc1, the “activity change” value is reported as 10.7%. In the case of Cc1cc2c(cc1C(F)(F)F)N(C(=O)Nc1ccc(Oc3cccnc3C)nc1)CC2, the “activity change” value is reported as -1.09%. For Cc1oc(-c2ccccc2)nc1CCC(=O)c1ccc(CC2SC(=O)NC2=O)cc1 (stereo not given), the “activity change” value was -1.89% [at 35.3 µM, active compounds read high]. In the case of COc1ccc(CN2CCN(C(c3ccc(F)cc3)c3ccc(F)cc3)CC2)c(OC)c1OC, the “activity change” value is reported as -0.442% [at 35.3 µM, active compounds read high]. In the case of CSc1ccc(/C=C2/C(C)=C(CC(=O)O)c3cc(F)ccc32)cc1, the “activity change” value is reported as 5.27% [at 35.3 µM, active compounds read high]. With CNC(=O)c1ccccc1 the “activity change” value was 0.0462%. For Clc1ccc2n[nH]nc2c1, the “activity change” value was -0.722%. For O=C(Oc1ccccc1)c1ccccc1C(=O)Oc1ccccc1, the “activity change” value was -13.5%. With CCCCCCCCCCCCCCCC[N+](C)(C)CCN(Cc1ccc(OC)cc1)c1ncccn1 the Potency was 19 µM (active). With CC(=O)OCC(C)OC(C)=O (stereo not given) the “activity change” value was -13.2%. In the case of CC[C@@]1(O)C(=O)OCc2c1cc1n(c2=O)Cc2c-1nc1ccccc1c2/C=N/OC(C)(C)C, the “activity change” value is reported as -4.25% [at 35.3 µM, active compounds read high]. With Nc1ccccc1O the “activity change” value was -0.0667%. With O=C(NOCC1CC1)c1ccc(F)c(F)c1Nc1ccc(I)cc1Cl the “activity change” value was 1.84% [at 35.3 µM, active compounds read high]. With CC[C@H]1O[C@]2(CC[C@@H]1C)C[C@@H]1C[C@@H](C/C=C(\C)C[C@@H](C)/C=C/C=C3\CO[C@@H]4[C@H](O)C(C)=C[C@@H](C(=O)O1)[C@]34O)O2 the Potency was 48.5 µM (active). With CCN(C(=O)c1cc(C)cc(OC[C@H](C)Nc2ccncc2)c1)C(C)C the “activity change” value was -9.69% [at 35.3 µM, active compounds read high]. For CCC(C)Nc1ccc(NC(C)CC)cc1 (stereo not given), the Potency was 39.7 µM (active).
